Screens (PubChem BioAssay)
Pol iota inh = qHTS for Inhibitors of Polymerase Iota; DNA polymerase iota (Homo sapiens), Q9UNA4; Pol iota fluorescent replication assay, 10 min; Potency, µM (doses to about 115 µM), for the others: top-dose activity, negative = inhibition, usual class: inhibitors; actives 1% (n = 390,000); note: potency is the fitted concentration of half-maximal effect
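Pol iota at 10 nM preincubated 15 min with compounds at room temperature; reaction started with fluorescent substrate, 50 nM final. Fluorescence read kinetically at 0 and 10 min; buffer-only wells as negative control.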
Pol eta inh = qHTS for Inhibitors of Polymerase Eta; DNA polymerase eta (Homo sapiens), Q9Y253; recombinant Pol eta, fluorescent DNA replication assay; Potency, µM (doses to about 114 µM), for inactives: at the highest dose activity change, negative = inhibition, hits mostly inhibitors; actives 1.2% (n = 390,000); AID 588591, 2011; note: potency is the fitted concentration of half-maximal effect; % is set by controls: 0 for no effect and ±100 for the full control effect
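Pol eta (10 nM) was preincubated with compounds for 15 min at room temperature, after which fluorescent replication substrate (50 nM final) was added to start the reaction. Fluorescence was read kinetically at 0 and 10 min.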
POLB inh = qHTS Assay for Inhibitors of DNA Polymerase Beta; P06746; Pol beta primer extension/strand displacement, fluorescence kinetic; Potency, µM (series often up to 114 µM), for the others: at the top dose activity change, negative = inhibition, usual class: inhibitors; AID 485314, 2010; actives 1.3% (n = 340,000); note: potency is the fitted concentration of half-maximal effect; % is set by controls: 0 for no effect and ±100 for the full control effect
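Curves were derived by four-parameter Hill fits of normalized qHTS data. The kinetic fluorescent primer-extension read was taken at 0 and 10 min after 50 nM substrate, following a 15 min room-temperature preincubation of 10 nM enzyme with compounds.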
WRN helicase inh = qHTS for Inhibitors of WRN Helicase; Bifunctional 3'-5' exonuclease/ATP-dependent helicase WRN (Homo sapiens), Q14191; WRN helicase unwinding, fluorescent forked duplex, kinetic; Potency, µM (doses to about 114 µM), for inactives: at the top dose activity change, negative = inhibition, usual class: inhibitors; actives 0.46% (n = 360,000); AID 651768, 2012; note: potency is the fitted concentration of half-maximal effect; % is set by controls: 0 for no effect and ±100 for the full control effect; nearly all actives have a fitted effect of over 55% in size
Target sequence (Q14191 whole entry, looked up): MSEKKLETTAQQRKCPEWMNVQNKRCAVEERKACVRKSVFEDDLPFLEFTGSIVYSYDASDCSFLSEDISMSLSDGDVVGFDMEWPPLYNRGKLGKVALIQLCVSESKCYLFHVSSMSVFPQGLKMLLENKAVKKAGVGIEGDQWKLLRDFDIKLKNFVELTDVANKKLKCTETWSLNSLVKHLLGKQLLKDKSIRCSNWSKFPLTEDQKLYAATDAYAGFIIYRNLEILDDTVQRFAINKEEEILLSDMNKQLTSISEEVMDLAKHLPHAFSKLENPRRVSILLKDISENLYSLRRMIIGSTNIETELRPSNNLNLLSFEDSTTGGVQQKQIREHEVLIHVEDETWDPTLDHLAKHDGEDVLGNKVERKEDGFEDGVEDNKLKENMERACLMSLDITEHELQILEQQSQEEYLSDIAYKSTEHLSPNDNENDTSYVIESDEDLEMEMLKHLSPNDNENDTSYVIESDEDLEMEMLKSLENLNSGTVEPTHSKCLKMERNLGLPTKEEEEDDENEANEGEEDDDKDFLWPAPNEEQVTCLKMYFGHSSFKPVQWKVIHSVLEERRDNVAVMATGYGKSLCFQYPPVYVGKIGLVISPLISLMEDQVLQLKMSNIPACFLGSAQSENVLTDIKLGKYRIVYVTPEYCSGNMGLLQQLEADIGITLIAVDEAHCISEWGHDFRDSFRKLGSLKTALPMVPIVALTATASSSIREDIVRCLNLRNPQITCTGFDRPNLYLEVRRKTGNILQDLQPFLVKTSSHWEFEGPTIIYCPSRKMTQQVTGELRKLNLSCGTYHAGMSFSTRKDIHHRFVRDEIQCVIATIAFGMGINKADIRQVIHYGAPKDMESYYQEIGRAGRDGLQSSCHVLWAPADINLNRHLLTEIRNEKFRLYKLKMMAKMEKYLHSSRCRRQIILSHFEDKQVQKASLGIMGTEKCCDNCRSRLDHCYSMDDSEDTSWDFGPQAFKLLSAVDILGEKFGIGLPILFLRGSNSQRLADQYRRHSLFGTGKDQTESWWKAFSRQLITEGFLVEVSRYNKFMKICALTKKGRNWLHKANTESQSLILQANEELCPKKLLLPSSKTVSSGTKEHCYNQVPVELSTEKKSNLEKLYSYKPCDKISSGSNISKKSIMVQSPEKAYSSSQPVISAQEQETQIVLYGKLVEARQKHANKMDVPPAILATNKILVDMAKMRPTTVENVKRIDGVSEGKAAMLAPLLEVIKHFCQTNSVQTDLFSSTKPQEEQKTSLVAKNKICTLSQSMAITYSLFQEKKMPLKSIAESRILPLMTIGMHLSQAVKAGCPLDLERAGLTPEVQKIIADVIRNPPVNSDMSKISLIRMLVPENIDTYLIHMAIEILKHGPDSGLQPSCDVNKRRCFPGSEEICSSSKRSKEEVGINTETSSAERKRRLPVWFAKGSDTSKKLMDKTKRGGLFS
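Kinetic red-fluorescence monitoring (525/598 nm) tracks WRN helicase activity after 100 nM fluorophore-quencher forked duplex and 2 mM ATP are added to 20 nM enzyme pretreated 15 min at room temperature with compound.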
POLK inh = qHTS for Inhibitors of Polymerase Kappa; actives 0.53% (n = 400,000); AID 588579, 2011; Potency, µM (series often up to 107 µM), for the others: at the top dose activity, negative = inhibition, usual class: inhibitors; DNA polymerase kappa (Homo sapiens), Q9UBT6; purified Pol kappa, fluorescent DNA synthesis assay, 10 min; note: potency is the fitted concentration of half-maximal effect; % is set by controls: 0 for no effect and ±100 for the full control effect
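Inhibition of 10 nM Pol kappa is measured by a fluorescent read-out at 0 and 10 min following addition of 50 nM substrate (final), with a 15-min room-temperature compound preincubation.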
PI5P4K alpha inh = qHTS for Inhibitors of phosphatidylinositol 5-phosphate 4-kinase (PI5P4K) | Phosphatidylinositol 5-phosphate 4-kinase type-2 alpha (Homo sapiens), P48426 | PI5P4Kalpha enzyme, ADP-Glo luminescence, 60 min; stronger effect = lower value | max response, % | actives 1.2% (n = 330,000) | AID 652105, 2013; active = max response of -50% or lower; inconclusive = between -30% and -50%; inactive = -30% or higher; note: value at the top dose of about 77 µM; % is set by controls: 0 for no effect and ±100 for the full control effect
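Quantitative HTS of the MLSMR library against PI5P4Kalpha with substrate. ATP added last at 5 microM final; room temperature, 60 minutes. Remaining ATP depleted, ADP converted and read as luminescence.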
The depositor's hits bear a star; [ ] = dose if it differs, or a comment. Most compounds without a hit are left out; they make up all but 2.8% or so of the library. Unless noted, calls come from the whole dose curve; as a rule, active = well fitted curve in the direction sought with a large enough effect; inconclusive = small, poorly fitted or top-dose-only effect, or another doubt; inactive = no such curve, though single readings can be large; an effect the other way counts as inactive or inconclusive.

How did CCCCC[C@]12Cc3ccccc3C(O1)C1=C(CC(C)(C)CC1=O)O2 do in these assays?
POLB inh: 23%[22.9 µM]

How did CCN1CCN(Cc2ccc(NC(=O)c3ccc(C)c(NC(=O)c4c[nH]c5cc(C(F)(F)F)ccc5c4=O)c3)cc2C(F)(F)F)CC1 do in these assays?
Pol iota inh: 29%; Pol eta inh: -6%; POLB inh: 18%; WRN helicase inh: -4%; POLK inh: 10%; PI5P4K alpha inh: -67*

How did Cc1cccc(CSc2ncc(CO)n2Cc2ccc(F)cc2)c1 do in these assays?
Pol iota inh: inconclusive; Pol eta inh: -9%; POLB inh: -23%; POLK inh: -2%[60.1 µM]

What do the screens show for `O=C(O)CCc1ccc(-c2cccs2)o1`?
Pol iota inh: 40µM*; Pol eta inh: 45µM*; POLB inh: -21%; WRN helicase inh: inconclusive; POLK inh: inconclusive

How did Cc1nccc2oc(=O)c(NC(=O)c3ccc(Cl)cc3)cc12 do in these assays?
Pol iota inh: 17%; Pol eta inh: -17%; POLB inh: inconclusive; WRN helicase inh: -3%; POLK inh: 2%; PI5P4K alpha inh: 0

Results for Cn1c(=O)c2cc(C(=O)NC3CCCCCC3)sc2c2ccccc21 ?
Pol iota inh: -7%; Pol eta inh: inconclusive; POLB inh: 8.9µM*; POLK inh: -14%

What do the screens show for `O=C(COc1ccccc1C(=O)Nc1ccccc1F)Nc1ccc(Br)cc1`?
Pol iota inh: 16%; POLK inh: 3%

How did Cc1ccc(N=c2ssnc2Cl)cc1 do in these assays?
Pol iota inh: inconclusive; Pol eta inh: -5%; POLB inh: 2%; WRN helicase inh: 50µM*; POLK inh: 10%; PI5P4K alpha inh: -66*

What do the screens show for `O=C(CSc1oc(-c2ccco2)nc1S(=O)(=O)c1ccc(Cl)cc1)NCC1CCCO1` (centres undefined)?
Pol iota inh: inconclusive; Pol eta inh: 79µM*; POLB inh: 17%; WRN helicase inh: -26%; POLK inh: -16%

How did O=C(N/N=C/c1ccc(O)cc1O)c1ccc(NC(=O)C2CCCCC2)cc1 do in these assays?
Pol iota inh: inconclusive; Pol eta inh: 35µM*; POLB inh: -5%; WRN helicase inh: -5%[11.6 µM]; POLK inh: -8%; PI5P4K alpha inh: -19

What do the screens show for `COc1ccccc1NC(=O)Nc1ccnn1C1CCN(C(=O)c2cscn2)CC1`?
Pol iota inh: 32µM*; Pol eta inh: -9%; POLB inh: 28%; WRN helicase inh: 5%; POLK inh: 40µM*; PI5P4K alpha inh: -3

What do the screens show for `O=c1cc(-c2ccccc2O)oc2c1ccc1ccccc12`?
POLK inh: -8%[19.4 µM]

How did Cc1ccc(-c2cc(C(=O)NN3CCOCC3)c3cc(Br)ccc3n2)o1 do in these assays?
Pol iota inh: 13%; Pol eta inh: 0%; POLB inh: inconclusive; WRN helicase inh: -7%; POLK inh: -13%; PI5P4K alpha inh: -29

How did O=CN/C=C/c1cc(O)ccc1O do in these assays?
Pol iota inh: 22µM*; Pol eta inh: 50µM*; POLB inh: inconclusive; WRN helicase inh: -34%; POLK inh: 45µM*; PI5P4K alpha inh: -64*
